# aSyn 5UTR act – Activators via SNCA 5'UTR binding, MLPCN. 300,000 tested, 7.1% active. alpha-synuclein 5'UTR reporter, activators screen. activity score, % (tested at 7.5 µM), hits read low; in the data active = activity score below about -60%
# Hits are given with their value; 0 = inactive. Not all results are given here.
SMILES,aSyn 5UTR act
O=C(Nc1ccc(F)cc1F)c1cc2n(n1)C(C(F)(F)F)C1CCCCC1N2 (configuration not stated),-69
Nc1c(C(=O)c2ccccc2)sc2nsc(SCCN3CCCC3)c12,-87
Cc1cccc(NCc2ccc(N(C)C)cc2)n1,-72
Nc1nc2c(ccc3ccccc32)s1,-71.6
CC(C)(C)c1ccc(-c2cc(N)n[nH]2)cc1,0
O=C(CNC(=O)c1ccccc1Cl)c1ccccc1,-113
O=C(Nc1c(Cl)cccc1Cl)c1ccc(-c2ccccc2)cc1,-66.2
CCOC(=O)c1c(C)[nH]c(C=O)c1Cc1cccc(Cl)c1,0
Cc1ccccc1OCC(=O)Nc1sc2c(c1C#N)CCC2,-68
O=C(Nc1ccc(-c2nc3cccnc3s2)cc1)C1CCCO1 (configuration not stated),0
O=C(COc1ccccc1[N+](=O)[O-])N/N=C/C=C/c1ccco1,-73
Cc1ccc(-c2nc(N/N=C/c3ccccc3[N+](=O)[O-])c3ccccc3n2)cc1,-267
COc1cccc(-c2nnn(CC(=O)N3CCCCC3)n2)c1,-74
Cc1ccc(COc2ccc(/C=N/O)cc2)cc1,-131
Cc1cc(N2CCN(C)CC2)nc2ccc(NC(=O)c3ccc(Br)o3)cc12,-103
O=C(CNC(=S)NC(=O)c1cccs1)c1ccccc1,-74.3
CC(=O)Nc1ccc(NC(=O)Nc2ccccc2)cc1,-70
Cc1cc(SCC(=O)c2cccs2)nc2ccccc12,-81
Cc1ccc(NC(=O)c2cn(-c3cccc(C)n3)cn2)cc1,-212.4
Cc1ccc(C(=O)Nc2cccc(O)c2)cc1S(=O)(=O)N1CCCCCC1,-139.0
Cc1sc(NC(=O)COc2ccccc2)c(C#N)c1C,-91.3
CCCSc1nsc(NC(=O)CCC)n1,-142.4
O=Cc1cc2ccccc2nc1SCc1ccc(Cl)c(Cl)c1,0
Cc1ccc2[nH]c3c(N4CCCCCC4)ncnc3c2c1,-127
COc1cc(OC)c(NC(=O)c2cccc(F)c2)cc1Cl,-63.9
SMILES,aSyn 5UTR act
Cc1ccc2nc(NC(=O)Cc3cccs3)sc2c1,-165.9
CCNc1nnc(CSc2nc3ccccc3s2)s1,-71
Clc1cccc(Cl)c1/C=C/c1ccn[nH]1,-232
Cc1csc(NC(=O)CSc2nnc(-c3ccncc3)o2)n1,-99
c1cncc(CNc2cccc(-c3nc4ccccc4[nH]3)c2)c1,-145
c1ccc(N2CCN(c3nc4cc5c(cc4s3)OCCO5)CC2)cc1,-157
COC(=O)c1ccccc1NC1=C/C(=N\S(=O)(=O)c2cccs2)c2ccccc2C1=O,-90.6
CC1CC(C)CN(C(=O)c2cc3cc(Br)cc(Br)c3o2)C1 (configuration not stated),-121
O=C(c1cc2c(s1)-c1ccccc1OC2)N1CCCC1,-105
O=C(Nc1cccc(N2CCCC2)c1)c1cccs1,-66.0
Cc1cc(NC(=O)COc2ccccc2C)no1,-115.9
Cn1cc(C(=O)Nc2ccccn2)c(=O)c2ccccc21,-114
COc1cccc(-c2nnc(-c3ccco3)o2)c1,-147
O=C(Nc1nc(-c2cc(Cl)sc2Cl)cs1)c1cccs1,-158
COc1cccc(C(=O)Nc2nnc(C3CCCO3)s2)c1 (configuration not stated),-99
Nc1c(-c2cccs2)cnc2c(-c3ccc(F)cc3)cnn12,-165
CN(C)c1ccc(NC(=S)NC23CC4CC(CC(C4)C2)C3)cc1,-129
N#Cc1ccccc1NC(=O)c1ccc2c(Cl)c3c(nc2c1)CCCC3,-219
O=C(Nc1nc2cc3c(cc2s1)OCCO3)c1ccc([N+](=O)[O-])o1,-301
O=C(NCCC1=CCCCC1)c1cnsn1,-65.2
Cc1nn(C)c(C)c1CNC(=O)Nc1cccc(Cl)c1,-105.5
O=C(NCc1ccco1)c1ccc(-c2cccc(Cl)c2)o1,-74
O=C(CC(SCc1ccco1)c1ccc(O)cc1)c1cccs1 (configuration not stated),-168
Cn1c(SCc2ccccc2)nnc1-c1ccco1,-119.7
C/C(CC(=O)NCc1ccccc1Cl)=N/NC(=O)c1ccccn1,-116
SMILES,aSyn 5UTR act
CCCc1cc(C(=O)Nc2cccc(Cl)c2C)no1,-150.0
CC(C)(C)c1ccc(Cn2cnc(-c3ccc([N+](=O)[O-])cc3)c2)cc1,-119
COc1ccc(/C(C)=N/N2C(=O)c3ccccc3NC2c2ccc(O)c(OC)c2)cc1 (configuration not stated),-66
Cc1c(C(=O)OCC(=O)N2C(C)CCCC2C)oc2ccccc12 (configuration not stated),-118.1
C(=C\c1ccccn1)/c1ccccn1,-115
COC(=O)c1cc(C)ccc1OCc1ccc([N+](=O)[O-])cc1,-79.1
COc1ccc(OCC(=O)Nc2ccccc2Cl)cc1,-110.6
CC(C)(C)c1ccc(NC(=O)Nc2ccc(F)cc2)cc1,-245
O/C(=C\c1nc2ccccc2nc1/C=C(\O)c1ccccc1)c1ccccc1,-73
COc1ccc2c(c1)CC/C(=C\C=C\c1ccccc1)C2=O,-64
COc1ccc2cnn(-c3ccc(OC(F)(F)F)cc3)c(=O)c2c1OC,-90
O=C(Nc1ccc2c(c1)CCC2)c1cccc(OC(F)F)c1,-125.6
Cc1nc2cc(-c3ccccc3)[nH]n2c(=O)c1C,-114
CC(=O)c1sc(NC(=O)c2cc(=O)c3ccccc3o2)nc1C,-81.2
Cc1cc2oc(=O)cc(CN3CCC(C)CC3)c2cc1C,-81.9
O=C(Nc1ccccc1Cl)c1csc(-c2cccnc2)n1,-69.9
N#C/C(=C\c1cccs1)C(=O)NCC1CCCO1 (configuration not stated),-66.1
O=C(CNC(=O)c1ccccc1F)N/N=C/c1cccs1,-94
O=C(NCCc1ccccc1)c1cccnc1,-99
c1ccc(CCn2cnc3ccccc32)cc1,-91
Cc1oc2c(c1C(=O)c1ccc(Cl)cc1)C(=O)C(=O)c1ccccc1-2,-87.0
Cc1cc(C)n2nc(C(=O)NCCc3ccccc3)nc2n1,-72
COc1ccc(C(C)NC(=O)Nc2ccc(C(C)=O)cc2)cc1OC (configuration not stated),-99.7
COc1ccc(NS(=O)(=O)c2ccc(SC)cc2)c(OC)c1,-66
O=[N+]([O-])c1cccc(-c2nnn(C34CC5CC(CC(C5)C3)C4)n2)c1,-82
SMILES,aSyn 5UTR act
O=C(Nc1ccc(-c2nc3ncccc3o2)cc1)c1ccco1,-162.6
Cc1[nH]n(-c2cccc(Cl)c2)c(=O)c1C=NCC(C)C,-168
OCCCCCN=c1cc(-c2ccccc2)oc2ccc(Cl)cc12,-747
Nc1c(C(=O)Nc2ccc3c(c2)OCCO3)nnn1Cc1ccccc1Cl,-205.0
O=C(Nc1ccc(Cl)cn1)c1cc2c(s1)-c1ccccc1OC2,-111.5
CC(C)C(=O)Nc1ccc2oc(-c3cc(F)c(F)cc3Cl)nc2c1,-154
CCOc1ccccc1C1C2=C(COC2=O)Nc2cc3c(cc21)OCO3 (configuration not stated),0
COc1ccc(-c2nnc(SC)o2)c(OC)c1,-85
Cn1cc(CNC(=O)c2ccc3nc(Cc4ccccc4F)oc3c2)cn1,-84
Cc1ccc2nc(-c3ccc(NC(=S)NC(=O)C(C)C)cc3)sc2c1,-207.7

# Screening results: PubChem, Broad Institute
